The entries come from a sample that favours hits as a whole.
Pf apPOL inh = Pf-apPOL DNA polymerase inhibition | Recombinant Pf-apPOL, molecular beacon fluorescence, 1.5 h | inhibition, % at 10 µM | 210,000 compounds, 0.25% hits | AID 1794808
mHTT-CaM PPI inh = inhibitors of human mutant huntingtin-calmodulin interaction | P42858 | AlphaScreen His-mHTT/GST-CaM binding, luminescence | inhibition, % at 15 µM | 190,000 compounds, 3.6% hits | AID 1671202
A number is an active result; - = inactive; . = no result given; ! = not confirmed by another sample. Cut-off read from the data, not from the text of the source: active = inhibition above about 50%; inactive = the rest.

SMILES	Pf apPOL inh	mHTT-CaM PPI inh
CCC1=NN(C(=O)c2ccc(I)cc2)C(O)(C(F)(F)F)C1 (stereo not drawn)	-	-
Cc1ccc(C(=O)Nc2nnc(C3CC(=O)N(c4ccc(F)cc4)C3)o2)cc1 (stereo not drawn)	-	-
COc1cccc(-c2cn3c4c(=O)n(C)c(=O)n(C)c4nc3n2-c2ccc(C)c(C)c2)c1	-	-
COc1cccc(/C=C2/C(=O)N(c3ccccc3)N=C2C)c1O	-	73.0
COc1cc(C=Nc2ccc3nc(-c4ccccc4)[nH]c3c2)c(O)c([N+](=O)[O-])c1	-	-
Cc1cc(C)c(S(=O)(=O)N=C2C=CC(=O)C(Br)=C2)c(C)c1	-	53
COCCCNC(=O)C1CCN(Cc2cc3ccccc3n2Cc2cccc(F)c2)CC1	-	51
COc1ccc(C(=O)ON=C2C(C)=CC(=O)C=C2C)cc1	-	55
COc1ccccc1CNC(=O)c1cnn2c(C)c(Cc3cccc(Br)c3)c(C)nc12	-	-
CCC(=O)N1CCc2sc(S(=O)(=O)Nc3ccc(F)cc3)cc2C1	-	51
CN1C(=O)C(O)(CC(=O)c2ccc(F)cc2)c2ccccc21 (stereo not drawn)	-	-
COc1ccc2cc(C(=O)Nc3cccc(C)c3)c(=Nc3ccc(C(=O)O)cc3)oc2c1	-	-
Cc1ccc(S(=O)(=O)c2nc(-c3cccc(C)c3)oc2N2CCOCC2)cc1	-	-
CCCC[C@H]1[C@@H]2C[C@H]([C@H]3CCCCN31)[C@H](OC(=O)Nc1ccc(C#N)cc1)C2	-	-
Cn1cc(S(=O)(=O)CC(=O)Nc2ccccc2C(F)(F)F)c2ccccc21	-	-
Cc1ccccc1OCC(=O)N1N=C(c2ccc(Cl)cc2)CC1(O)C(F)(F)F (stereo not drawn)	-	96.0
COc1cc([N+](=O)[O-])cc2c1NC(c1ccc(Cl)cc1)C1CC=CC21 (stereo not drawn)	-	-
COc1ccccc1NC(=O)c1cnn(-c2ccccc2)c1NC(=O)c1cccc(F)c1	-	59!
CCCCOCC(O)C[N+]1(Cc2ccccc2)CCCC1 (stereo not drawn)	-	-
CC1=NNC(=O)C1C(c1ccc(C)cc1)C(C#N)C#N (stereo not drawn)	-	-
C=CCn1c(SCC(=O)Nc2ccc(OC)cc2)nnc1C(c1ccccc1)c1ccccc1	97	-
COc1cc(C(=O)Oc2ccc3c(c2)OC(=Cc2cccs2)C3=O)cc(OC)c1OC	-	-
COc1ccc(OC)c(Nc2ncc3c(n2)CCN(Cc2ccc4c(c2)OCCO4)C3)c1	-	-
Cc1[nH]c2ccccc2c1C=Nc1c(-c2ccco2)nc2ccccn12	-	91.0
COc1ccc(C2CCCN2C(=O)Nc2ccc3c(c2)OCO3)cc1 (stereo not drawn)	-	-
SMILES	Pf apPOL inh	mHTT-CaM PPI inh
CN(c1cc2c(c3c1ccn3C)C1CCC2O1)C1CCCCC1 (stereo not drawn)	-	58.9
O=C(Nc1ccccc1I)c1ccc([N+](=O)[O-])cc1Cl	-	-
CN(C)c1cccc(C(=O)N2CCN(Cc3nc4ccccc4[nH]3)CC2)c1	-	-
CCCCC[C@H](C)N1C[C@@H](COCc2ccccc2)Oc2cc(N3CCC[C@H]3C(N)=O)ccc2S1(=O)=O	-	69.4
COc1cccc(C=O)c1OCC(=O)Nc1ccc(F)cc1	-	-
Cc1ccc(C)c(N2CCN(C(=O)C3CCN(c4nnc(-c5ccccc5)o4)CC3)CC2)c1	-	-
COc1ccc(CCNC(=O)Cc2ccc(OC)c(OC)c2)cc1OC	-	.
CCOCC(=O)Nc1nc2c(s1)CN(S(=O)(=O)c1ccc(C)cc1)CC2	-	-
O=C(CCN1C(=O)c2ccccc2C1=O)Nc1ccc(F)c(F)c1	-	-
Clc1cc(Br)ccc1OCCCN1CCOCC1	-	-
O=C(C1CCC1)N1CCN(c2ccccn2)CC1	-	-
NCCCCCCNC(=O)c1c(O)c2cccc3c2n(c1=O)CC3	-	100
CCCCOc1cccc(C(=O)Nc2nnc(-c3ccco3)o2)c1	-	60.0
O=C(c1cccc(F)c1)N1CCC2(C1)NCc1ccccc1NC2=NC1CCCC1 (stereo not drawn)	-	-
CCC(C(=O)N1CCc2c(c(-c3nnc(-c4ccccc4F)o3)nn2C)C1)c1ccccc1 (stereo not drawn)	-	52.8
O=c1[nH]c2ccc(N=Cc3cc(Br)cc(Br)c3O)cc2[nH]1	-	61
CS(=O)(=O)N1CCC(C(=O)NCCCN2CCN(c3ccccc3)CC2)CC1	-	-
CN(Cc1ccccc1)c1cc2c(c3c1ccn3C)C1CCC2O1 (stereo not drawn)	-	72
COc1ccc(CC(=O)N2CCc3c(c(-c4nc(-c5ccccc5F)no4)nn3C)C2)cc1	-	-
COc1ccc(-c2nnc(NC(=O)c3ccc(S(=O)(=O)N4CCOCC4)cc3)o2)c(OC)c1	-	54
CC(C)n1c(COc2ccc(Cl)cc2)nc2ccccc21	-	-
CCOC(=O)N1CCN(S(=O)(=O)CCNC(=O)c2ccc3c(c2)OCO3)CC1	-	-
O=C(NCCCn1nc(-c2ccc(Cl)cc2)ccc1=O)C1CCCC1	-	-
Cc1c(C2=N/C(=C/C(Cl)=C/c3ccccc3)C(=O)O2)cccc1[N+](=O)[O-]	-	-
CCCCc1ccc(NC(=O)N2CC(c3nc(C)no3)C3(CCOCC3)C2)cc1 (stereo not drawn)	-	-
SMILES	Pf apPOL inh	mHTT-CaM PPI inh
Fc1cccc(-c2noc(-c3ccc(NCCCN4CCCC4)nc3)n2)c1	-	-
O=C1N=c2ccc(F)cc2=C1c1sc(Nc2ccc(F)cc2)nc1O	-	-
O=C(O)/C=C/c1cccc(N=Cc2ccc([N+](=O)[O-])o2)c1	-	71.0
Cc1c(C(=O)Nc2ccc(F)c(F)c2)oc2ccc(S(=O)(=O)N3CCCC3)cc12	-	-
COc1ccc(-c2ccc(OC)c([C@H]3[C@@H]4C=CCC[C@@]4(C)C(=O)N3Cc3ccccc3)c2)cc1OC	-	76.0
CC(=O)N(C(C)=O)c1ncc2c([nH]c3ccccc32)c1C#N	-	83
COc1ncc(C(=O)N2CCN(c3cccc(Cl)c3)CC2)cn1	-	-
O=C(C1=C(O)C(=O)N(CCN2CCOCC2)C1c1cccs1)c1ccco1 (stereo not drawn)	-	-
Cc1ccc2[nH]cc(CCN3CC(C(=O)Nc4ccc(F)c(Cl)c4)CC3=O)c2c1 (stereo not drawn)	-	54
O=C(Nc1ccc2c(c1)OCO2)C1CN(S(=O)(=O)C2CC2)CC12CCCCC2 (stereo not drawn)	-	72.9
O=C(Nc1ccc(F)cc1)C1CCCN(c2nnc3ccccn23)C1 (stereo not drawn)	-	-
CC1=NN(C(=S)c2ccc(C)cc2)C(C)(O)C1CC(C)C (stereo not drawn)	.	76
COc1ccc(C(=O)N2CCC(C(=O)NCc3nc(C)no3)CC2)cc1OC	-	-
O=C(NC1CCCC1)C1CC(=O)N(CCc2c[nH]c3ccc(Cl)cc23)C1 (stereo not drawn)	-	65
N#CC1=C(N)N(c2ccc(Br)cn2)C2=C(C(=O)CCC2)C1c1ccsc1 (stereo not drawn)	-	-
O=C1CSC(c2ccccc2)N1c1ccccc1 (stereo not drawn)	-	-
O=C(O)C1Nc2c(O)cc(Cl)c([N+](=O)[O-])c2C2C=CCC12 (stereo not drawn)	-	90.0
Oc1ccc(-c2[nH]ncc2Oc2ccc(-c3ccccc3)cc2)c(O)c1	-	50.9
COCC(C)NC(=O)C(=O)NC1CCCCCC1 (stereo not drawn)	-	-

High-throughput results deposited in PubChem BioAssay by University of Kansas High Throughput Screening Laboratory.
